# PubChem BioAssay (EPA / NIEHS)
# Results filed as inconclusive are left out. Calls of active or inactive are those of the source. Rule for the calls, unless noted: active = hit-call score of the fitted dose curve at least 0.9, where 1 is the maximum; inactive = score below 0.9.
# How the values were obtained:
# [1] = biological target: human Retinoid X Receptor beta (RXRb), RXRB (gene 6257) (UniProt P28702); test: ATG_RXRb_TRANS: Attagene TRANS-FACTORIAL HepG2 Assay for human Retinoid X Receptor beta (RXRb) (AID 2283013; active = hit-call score of the fitted dose curve at least 0.9, where 1 is the maximum)
# In short: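 Read-out: reporter mRNA induction via RT-PCR plus capillary electrophoresis fluorescence, analysed as signal increase relative to DMSO. Cells were human HepG2, transiently transfected with GAL4-UAS reporter constructs and chimeric receptor-Gal4 fusions, dosed for 24 h.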
# [2] = biological target: human Thyroid Receptor alpha (THRa1), THRA (gene 7067) (UniProt P10827); test: ATG_THRa1_TRANS: Attagene TRANS-FACTORIAL HepG2 Assay for human Thyroid Receptor alpha (THRa1) (AID 2283014; active = hit-call score of the fitted dose curve at least 0.9, where 1 is the maximum)
# In short: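 Transcripts from GAL4-UAS-driven reporters, measured after 24 h compound exposure by RT-PCR plus capillary electrophoresis of 6-FAM-labeled fragments, were fitted for gain of signal relative to DMSO. Cells: transiently transfected HepG2 expressing NR-Gal4 chimeras.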
# [3] = read-out: E-selectin (Homo sapiens) (UniProt P16581); test: BSK_3C_Eselectin: BioMAP Diversity Plus: 3C Assay for Eselectin Biomarker Activity (AID 2283015); details: primary human endothelial cells (HUVEC); actives raise or lower the signal;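 for outcome: cell surface E-selectin protein quantified by ELISA 24 h after dosing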
# In short: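 E-selectin ELISA readout, fitted bidirectionally relative to DMSO, taken 24 h post-dosing in HUVEC cultures of the 3C system. Overt cytotoxicity tracked with sulforhodamine B staining of parallel wells.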
# [4] = read-out: Interleukin-1 alpha (IL1a), IL1A (gene 3552); test: BSK_BE3C_IL1a: BioMAP Diversity Plus: BE3C Assay for Interleukin-1 alpha (IL1a) Biomarker Activity (AID 2283016); details: primary human bronchial epithelial cells; actives raise or lower the signal
# In short: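 ELISA read-out of IL-1a from human lung bronchial epithelial primary cells, 24 h post-dose. Gain or loss of signal fitted relative to DMSO negative control.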
# [5] = read-out: Monocyte Chemoattractant Protein-1 (MCP1), CCL2 (gene 6347); test: BSK_3C_MCP1: BioMAP Diversity Plus: 3C Assay for Monocyte Chemoattractant Protein-1 (MCP1) Biomarker Activity (AID 2283017); details: primary human endothelial cells (HUVEC); actives raise or lower the signal
# In short: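 MCP-1 was measured by ELISA 24 h after dosing in primary HUVEC 3C cultures and fitted in both directions relative to DMSO; cytotoxicity was checked by SRB total-protein staining in parallel wells.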
# [6] = read-out: Monocyte Chemoattractant Protein-1 (MCP1), CCL2 (gene 6347); test: BSK_4H_MCP1: BioMAP Diversity Plus: 4H Assay for Monocyte Chemoattractant Protein-1 (MCP1) Biomarker Activity (AID 2283018); details: primary human endothelial cells (HUVEC); actives raise or lower the signal
# In short: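 HUVEC primary cells, 24 h post-dose, MCP-1 by ELISA. Gain or loss of signal fitted bidirectionally vs DMSO baseline. Cytotoxicity: SRB stain (0.1% after 10% TCA fixation), read 560 nm, parallel cultures.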
# [7] = read-out: Human Leukocyte Antigen - DR isotype (HLADR), HLA-DRA (gene 3122); test: BSK_3C_HLADR: BioMAP Diversity Plus: 3C Assay for Human Leukocyte Antigen - DR isotype (HLADR) Biomarker Activity (AID 2283019); details: primary human endothelial cells (HUVEC); actives raise or lower the signal;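 for outcome: ELISA of cell-surface HLA-DR on HUVEC 24 h after dosing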
# In short: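 Bidirectional fitting against DMSO was applied to the HLA-DR ELISA signal from human umbilical vein endothelial cells, 24 h post-dose. Cytotoxicity came from parallel SRB total-protein staining; 3C proliferation was counted by SRB at 48 h.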
# [8] = read-out: Interleukin-8 (IL8), CXCL8 (gene 3576); test: BSK_3C_IL8: BioMAP Diversity Plus: 3C Assay for Interleukin-8 (IL8) Biomarker Activity (AID 2283020); details: primary human endothelial cells (HUVEC); actives raise or lower the signal
# In short: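 HUVEC, 3C stimulation; 24 h compound exposure; IL-8 read by ELISA; gain or loss of signal fitted relative to DMSO control.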
# [9] = read-out: Monokine induced gamma interferon (MIG), CXCL9 (gene 4283); test: BSK_3C_MIG: BioMAP Diversity Plus: 3C Assay for Monokine induced gamma interferon (MIG) Biomarker Activity (AID 2283021); details: primary human endothelial cells (HUVEC); actives raise or lower the signal
# In short: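 HUVEC, 3C system; 24 h chemical exposure; MIG by ELISA; bidirectional fit vs DMSO baseline.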
# [10] = BSK_3C_SRB: Viability Assessment in the BioMAP Diversity Plus: 3C Assay (AID 2283023); details: primary human endothelial cells (HUVEC);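 note: fitted both ways against DMSO so a hit may be signal rise or drop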
# In short: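 Cytotoxicity readout in parallel HUVEC 3C cultures: after 24 h compound exposure, cells fixed with 10% TCA, stained with 0.1% SRB and read at 560 nm. Gain or loss relative to DMSO fitted.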
# [11] = read-out: Matrix Metallopeptidase 1 (MMP1), MMP1 (gene 4312); test: BSK_BE3C_MMP1: BioMAP Diversity Plus: BE3C Assay for Matrix Metallopeptidase 1 (MMP1) Biomarker Activity (AID 2283024); details: primary human bronchial epithelial cells; actives raise or lower the signal
# In short: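 ELISA read-out of MMP1 in human lung bronchial epithelial primary cultures, 24 h post-dose; bidirectional curve fit vs DMSO baseline, gain or loss of signal scored.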
# [12] = BSK_3C_Vis: BioMAP Diversity Plus: 3C Assay for Morphology Visualization (AID 2283025); details: primary human endothelial cells (HUVEC);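 note: fitted both ways so gain or loss versus DMSO counts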;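 for AC50: light microscopy image of cell morphology used as background control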
# In short: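 HUVEC, 3C system; light microscopy of morphology at 24 h post-dose. Bidirectional fit vs DMSO baseline. Secondary readout, background-control function.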
# [13] = read-out: Pselectin, SELP (gene 6403); test: BSK_4H_Pselectin: BioMAP Diversity Plus: 4H Assay for Pselectin Biomarker Activity (AID 2283026); details: primary human endothelial cells (HUVEC); actives raise or lower the signal
# In short: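 HUVEC, 24 h chemical exposure; P-selectin read by ELISA. Bidirectional curve fit vs DMSO baseline; gain or loss of signal scored.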
# [14] = BSK_4H_SRB: Viability Assessment in the BioMAP Diversity Plus: 4H Assay (AID 2283027); details: primary human endothelial cells (HUVEC);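 note: cells exposed to compound for 24 h before staining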;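 for AC50: curves fitted both ways versus DMSO so AC50 may be loss or gain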
# In short: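 Cytotoxicity read-out in primary human endothelial cells: after 24 h compound exposure, cells were TCA-fixed (10%), stained with 0.1% SRB and absorbance taken at 560 nm. Values fitted in both directions relative to DMSO.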
# [15] = BSK_BE3C_SRB: Viability Assessment in the BioMAP Diversity Plus: BE3C Assay (AID 2283028); details: primary human bronchial epithelial cells
# In short: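 Cytotoxicity read-out: SRB (0.1%) staining of TCA-fixed (10%) human lung bronchial epithelial cells, absorbance 560 nm, 24 h post-dosing. Curves fitted both directions relative to DMSO.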
# [16] = read-out: Thrombomodulin, THBD (gene 7056); test: BSK_3C_Thrombomodulin: BioMAP Diversity Plus: 3C Assay for Thrombomodulin Biomarker Activity (AID 2283029); details: primary human endothelial cells (HUVEC); actives raise or lower the signal
# In short: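 HUVEC, 3C conditions; compound 24 h; thrombomodulin by ELISA; bidirectional curve fit vs DMSO baseline; parallel SRB total-protein staining for cytotoxicity.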
# [17] = read-out: Urokinase-type plasminogen activator receptor (uPAR), PLAUR (gene 5329); test: BSK_4H_uPAR: BioMAP Diversity Plus: 4H Assay for Urokinase-type plasminogen activator receptor (uPAR) Biomarker Activity (AID 2283030); details: primary human endothelial cells (HUVEC); actives raise or lower the signal
# In short: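 uPAR level read by ELISA on HUVEC cultures (BioMAP 4H) 24 h post-dosing, analyzed for gain or loss relative to DMSO. Parallel SRB staining assessed overt cytotoxicity.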
# [18] = biological target: human Vitamin D Receptor (VDR), VDR (gene 7421) (UniProt P11473); test: ATG_VDR_TRANS: Attagene TRANS-FACTORIAL HepG2 Assay for human Vitamin D Receptor (VDR) (AID 2283022; active = hit-call score of the fitted dose curve at least 0.9, where 1 is the maximum)
# In short: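 Transactivation by an exogenous VDR-Gal4 chimera in transiently transfected HepG2 cells was measured as reporter transcript level 24 hours after chemical treatment. RT-PCR products were analysed by capillary electrophoresis and fitted in the positive direction relative to DMSO.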
# [19] = biological target: human RAR-related Orphan Receptor gamma (RORg), RORC (gene 6097) (UniProt P51449); test: ATG_RORg_TRANS: Attagene TRANS-FACTORIAL HepG2 Assay for human RAR-related Orphan Receptor gamma (RORg) (AID 2283011; active = hit-call score of the fitted dose curve at least 0.9, where 1 is the maximum)
# In short: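 Reporter transcripts from a transfected RORg-GAL4 chimera in HepG2 cells were quantified 24 h after dosing by RT-PCR, 6-FAM labelling, HpaI digestion and capillary electrophoresis; increases over DMSO baseline were fitted.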
# Sequence of human Retinoid X Receptor beta (RXRb), RXRB (gene 6257) (P28702 whole entry, looked up, the tested form may be a part): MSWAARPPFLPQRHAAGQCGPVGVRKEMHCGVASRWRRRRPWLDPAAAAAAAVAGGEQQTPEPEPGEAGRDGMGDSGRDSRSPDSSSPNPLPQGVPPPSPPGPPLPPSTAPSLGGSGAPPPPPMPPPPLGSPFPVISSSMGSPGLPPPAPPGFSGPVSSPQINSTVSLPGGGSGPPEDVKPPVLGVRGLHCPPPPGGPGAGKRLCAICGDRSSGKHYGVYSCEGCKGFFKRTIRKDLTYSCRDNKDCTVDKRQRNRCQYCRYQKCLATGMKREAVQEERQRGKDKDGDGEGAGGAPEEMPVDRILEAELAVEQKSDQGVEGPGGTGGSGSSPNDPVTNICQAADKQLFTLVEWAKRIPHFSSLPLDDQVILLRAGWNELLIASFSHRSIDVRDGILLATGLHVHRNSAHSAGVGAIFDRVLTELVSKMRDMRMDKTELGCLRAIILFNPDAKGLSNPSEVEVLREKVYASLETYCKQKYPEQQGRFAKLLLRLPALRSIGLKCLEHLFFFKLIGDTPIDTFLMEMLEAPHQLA
# Sequence of human Vitamin D Receptor (VDR), VDR (gene 7421) (P11473 whole entry, looked up, the tested form may be a part): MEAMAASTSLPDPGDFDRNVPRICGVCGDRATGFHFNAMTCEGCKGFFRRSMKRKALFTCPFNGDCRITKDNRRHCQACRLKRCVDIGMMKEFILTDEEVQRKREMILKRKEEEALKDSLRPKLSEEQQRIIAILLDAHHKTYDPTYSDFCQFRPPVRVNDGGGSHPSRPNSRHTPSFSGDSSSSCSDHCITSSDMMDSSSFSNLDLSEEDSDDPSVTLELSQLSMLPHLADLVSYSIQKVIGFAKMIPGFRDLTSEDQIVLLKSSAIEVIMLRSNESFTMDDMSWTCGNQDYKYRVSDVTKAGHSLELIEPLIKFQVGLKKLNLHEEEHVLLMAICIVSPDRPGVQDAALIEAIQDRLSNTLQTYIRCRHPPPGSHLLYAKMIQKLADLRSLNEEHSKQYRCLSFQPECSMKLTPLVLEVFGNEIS
# Sequence of E-selectin (Homo sapiens) (P16581 whole entry, looked up): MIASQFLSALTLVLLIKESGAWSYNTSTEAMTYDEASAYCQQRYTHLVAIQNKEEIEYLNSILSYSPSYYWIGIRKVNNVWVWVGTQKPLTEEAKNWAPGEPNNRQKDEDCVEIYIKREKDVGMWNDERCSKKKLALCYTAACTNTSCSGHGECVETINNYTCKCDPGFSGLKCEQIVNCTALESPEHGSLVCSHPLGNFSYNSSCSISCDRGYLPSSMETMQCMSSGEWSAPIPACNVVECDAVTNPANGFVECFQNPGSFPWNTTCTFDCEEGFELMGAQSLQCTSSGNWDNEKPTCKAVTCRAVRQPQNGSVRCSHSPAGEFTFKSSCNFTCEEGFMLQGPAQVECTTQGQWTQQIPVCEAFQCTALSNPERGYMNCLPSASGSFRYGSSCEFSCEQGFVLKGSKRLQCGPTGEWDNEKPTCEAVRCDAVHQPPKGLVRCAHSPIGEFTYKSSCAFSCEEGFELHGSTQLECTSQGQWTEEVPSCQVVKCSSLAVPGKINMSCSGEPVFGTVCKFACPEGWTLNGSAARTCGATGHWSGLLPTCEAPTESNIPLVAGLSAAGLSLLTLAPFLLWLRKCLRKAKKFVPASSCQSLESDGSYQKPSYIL
# Sequence of human RAR-related Orphan Receptor gamma (RORg), RORC (gene 6097) (P51449 whole entry, looked up, the tested form may be a part): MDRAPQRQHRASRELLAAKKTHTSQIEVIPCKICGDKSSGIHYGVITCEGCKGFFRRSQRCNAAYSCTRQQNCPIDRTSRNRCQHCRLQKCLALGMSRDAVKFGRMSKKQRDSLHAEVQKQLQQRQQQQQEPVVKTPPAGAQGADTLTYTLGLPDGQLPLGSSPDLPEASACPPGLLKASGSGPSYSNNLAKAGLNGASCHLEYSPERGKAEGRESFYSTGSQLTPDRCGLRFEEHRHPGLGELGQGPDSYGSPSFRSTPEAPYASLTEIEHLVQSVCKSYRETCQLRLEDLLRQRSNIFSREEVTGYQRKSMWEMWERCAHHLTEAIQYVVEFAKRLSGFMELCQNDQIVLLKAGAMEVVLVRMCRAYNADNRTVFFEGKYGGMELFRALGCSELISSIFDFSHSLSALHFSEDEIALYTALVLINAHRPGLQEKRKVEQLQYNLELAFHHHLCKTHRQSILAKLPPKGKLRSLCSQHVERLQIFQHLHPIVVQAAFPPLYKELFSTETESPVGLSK
# Sequence of human Thyroid Receptor alpha (THRa1), THRA (gene 7067) (P10827 whole entry, looked up, the tested form may be a part): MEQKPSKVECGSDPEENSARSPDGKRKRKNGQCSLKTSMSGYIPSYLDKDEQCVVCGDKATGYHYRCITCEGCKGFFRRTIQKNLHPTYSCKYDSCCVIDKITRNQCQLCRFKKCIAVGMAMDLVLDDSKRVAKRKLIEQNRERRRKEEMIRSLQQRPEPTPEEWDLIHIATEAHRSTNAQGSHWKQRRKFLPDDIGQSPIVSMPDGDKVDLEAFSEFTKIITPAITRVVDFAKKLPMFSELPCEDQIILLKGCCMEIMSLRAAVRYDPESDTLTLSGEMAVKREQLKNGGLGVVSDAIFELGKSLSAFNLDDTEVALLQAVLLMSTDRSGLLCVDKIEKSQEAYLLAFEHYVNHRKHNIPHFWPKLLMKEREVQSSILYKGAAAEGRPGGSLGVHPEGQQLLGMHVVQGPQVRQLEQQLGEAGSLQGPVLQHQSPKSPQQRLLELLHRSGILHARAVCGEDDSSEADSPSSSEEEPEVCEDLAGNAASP
structure (smiles),measurement,setting,value
Cc1cc(C)nc(Nc2ccccc2)n1,outcome,[1],inactive
same,outcome,[2],inactive
same,outcome,[3],inactive
same,outcome,[4],inactive
same,outcome,[5],inactive
same,outcome,[6],inactive
same,AC50,[7],16.6 µM (active)
same,outcome,[8],inactive
same,outcome,[9],inactive
same,outcome,[10],inactive
same,outcome,[11],inactive
same,outcome,[12],inactive
same,outcome,[13],inactive
same,outcome,[14],inactive
same,outcome,[15],inactive
same,outcome,[16],inactive
same,outcome,[17],inactive
Clc1nc(Cl)nc(Nc2ccccc2Cl)n1,outcome,[2],inactive
same,outcome,[3],inactive
same,outcome,[4],inactive
same,outcome,[5],inactive
same,outcome,[6],inactive
same,outcome,[7],inactive
same,outcome,[8],inactive
same,outcome,[9],inactive
same,outcome,[18],inactive
same,outcome,[10],inactive
same,outcome,[11],inactive
same,outcome,[12],inactive
same,outcome,[13],inactive
same,outcome,[14],inactive
same,outcome,[15],inactive
same,outcome,[16],inactive
same,outcome,[17],inactive
COC(=O)c1c(C(F)F)nc(C(F)(F)F)c(C2=NCCS2)c1CC(C)C,outcome,[1],inactive
same,outcome,[3],inactive
same,outcome,[4],inactive
same,outcome,[5],inactive
same,AC50,[6],17.6 µM (active)
same,AC50,[7],25.2 µM (active)
same,outcome,[8],inactive
same,outcome,[9],inactive
same,outcome,[18],inactive
same,AC50,[10],33.3 µM (active)
same,outcome,[11],inactive
same,outcome,[12],inactive
same,outcome,[13],inactive
same,outcome,[15],inactive
same,outcome,[16],inactive
same,AC50,[17],33.9 µM (active)
CC(C)C1(C)N=C(c2ncccc2C(=O)O)NC1=O (configuration not stated),outcome,[19],inactive
same,outcome,[3],inactive
same,outcome,[4],inactive
same,outcome,[5],inactive
same,outcome,[6],inactive
same,outcome,[7],inactive
same,outcome,[8],inactive
same,outcome,[9],inactive
same,outcome,[10],inactive
same,outcome,[11],inactive
same,outcome,[12],inactive
same,outcome,[13],inactive
same,outcome,[15],inactive
same,outcome,[16],inactive
same,outcome,[17],inactive
COC(=O)NS(=O)(=O)c1ccc(N)cc1,outcome,[19],inactive
same,outcome,[3],inactive
same,outcome,[4],inactive
same,outcome,[5],inactive
same,outcome,[6],inactive
same,outcome,[7],inactive
same,outcome,[8],inactive
same,outcome,[9],inactive
same,outcome,[10],inactive
same,outcome,[11],inactive
same,outcome,[12],inactive
same,outcome,[13],inactive
same,outcome,[15],inactive
same,outcome,[16],inactive
same,outcome,[17],inactive
Cn1c(-c2ccccc2)cc(-c2ccccc2)[n+]1C,outcome,[1],inactive
same,AC50,[3],1.56 µM (active)
same,outcome,[4],inactive
same,AC50,[5],5.41 µM (active)
same,outcome,[6],inactive
same,AC50,[7],2.89 µM (active)
same,outcome,[8],inactive
same,outcome,[9],inactive
same,outcome,[18],inactive
same,outcome,[10],inactive
same,outcome,[11],inactive
same,AC50,[12],9.8 µM (active)
same,outcome,[13],inactive
same,AC50,[14],1.65 µM (active)
same,outcome,[15],inactive
same,outcome,[16],inactive
same,outcome,[17],inactive
